This note sets out measurements from ChEMBL document CHEMBL1961873, “Compounds: GSK PKIS; Assays: Nanosyn kinase panel” (2012).

In assay [1] the target is Serine/threonine-protein kinase PAK 6 (Homo sapiens) (UniProt Q9NQU5). The note with it: at 1 µM.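 Also: values are mean percent inhibition of PAK6 kinase.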
Assay [2] deals with Tyrosine-protein kinase ABL1 (Homo sapiens), P00519 [E255K]. The note with it: at 0.1 µM.
Assay [3] shares this test system. Conditions: at 1 µM.
For assay [4], the system named is Tyrosine-protein kinase ABL1 (Homo sapiens), P00519 [H396P]. The note with it: at 0.1 µM.
For assay [5] the test system is unchanged. Conditions: at 1 µM.
The test system of assay [6] is Tyrosine-protein kinase ABL1 (Homo sapiens), P00519 [M351T]. The note with it: at 0.1 µM.
The test system is the same in assay [7]. The note with it: at 1 µM.
The subject of assay [8] is Tyrosine-protein kinase ABL1 (Homo sapiens), P00519 [Q252H]. The note with it: at 0.1 µM.
Assay [9] has the same test system. The note with it: at 1 µM.
The test system of assay [10] is Tyrosine-protein kinase ABL1 (Homo sapiens), P00519 [T315I]. Conditions: at 0.1 µM.

Chain of Serine/threonine-protein kinase PAK 6 (Homo sapiens) (Q9NQU5 whole entry, looked up): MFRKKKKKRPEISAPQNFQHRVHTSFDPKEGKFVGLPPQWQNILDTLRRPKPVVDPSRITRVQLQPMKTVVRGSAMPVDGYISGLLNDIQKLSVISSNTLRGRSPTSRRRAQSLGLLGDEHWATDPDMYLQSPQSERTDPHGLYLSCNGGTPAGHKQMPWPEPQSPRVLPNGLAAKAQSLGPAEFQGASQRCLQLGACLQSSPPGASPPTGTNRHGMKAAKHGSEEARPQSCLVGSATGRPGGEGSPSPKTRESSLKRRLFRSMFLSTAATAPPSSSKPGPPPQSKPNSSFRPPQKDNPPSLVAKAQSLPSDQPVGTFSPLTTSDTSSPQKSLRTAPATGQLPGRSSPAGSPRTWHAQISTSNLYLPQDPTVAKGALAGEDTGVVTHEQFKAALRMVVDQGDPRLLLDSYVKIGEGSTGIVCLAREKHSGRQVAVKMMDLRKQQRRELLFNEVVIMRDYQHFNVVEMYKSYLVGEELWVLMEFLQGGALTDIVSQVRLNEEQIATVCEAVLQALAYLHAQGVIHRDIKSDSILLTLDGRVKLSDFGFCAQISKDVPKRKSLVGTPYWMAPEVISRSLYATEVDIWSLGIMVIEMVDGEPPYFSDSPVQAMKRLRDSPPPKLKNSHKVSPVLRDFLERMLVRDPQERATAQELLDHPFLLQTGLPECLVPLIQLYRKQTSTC

One may read the inhibition as the relative decrease from the control value, in per cent. For the compound `NS(=O)(=O)c1ccc(-c2cc3ccncc3cc2OCc2ccccc2)cc1`, the inhibition in assay [1] came out at 4.76%; in assay [2], 2.82%; in [3], 3.92%; in assay [4] it was 4.66%; in assay [5], 6.67%; in assay [6], 3.16%. Moreover, the inhibition is 4.42% in [7], 4.84% in assay [8], 4.61% in [9] and 1.65% in [10].

In the case of `Nc1ccc(C#Cc2cncnc2Nc2ccc(OCc3cccc(F)c3)c(Cl)c2)cc1`, the inhibition in assay [1] was -1.86%; in assay [2], 2.88%; in assay [3], 3.39%; in assay [4], 2.21%; in assay [5], 2.72%; in assay [6] it was -1.21%. Moreover, the inhibition in assay [7] came out at 0.91%; in [8], 2.9%; in [9], 2.24%; in assay [10], 1.6%.

As to `Nc1nccc(C#Cc2cncnc2Nc2ccc(OCc3cccc(F)c3)c(Cl)c2)n1`, the inhibition was 1.07% in [1]; 3.67% in assay [2]; 3.58% in [3]; 3.32% in assay [4]; 2.76% in [5]; 1.11% in assay [6]. Besides, the inhibition in [7] is 0.59%; in assay [8], 2.18%; in assay [9] it was 0.52%; in [10] it was 2.46%.

Take `CC(C)c1ccc2c(c1)NC(=O)/C2=N/Nc1ccc(S(N)(=O)=O)cc1`: the inhibition in assay [1] is -5.25%; in assay [2], 1.09%; in assay [3], 12%; in assay [4], 5.36%; in [5], 33.7%; in [6] it was 7.06%. Further, the inhibition in assay [7] came out at 38%; in assay [8], 4.4%; in assay [9], 26.6%; in assay [10], 1.24%.

As for `NS(=O)(=O)c1ccc(NC=C2C(=O)Nc3ccc4ncsc4c32)cc1`, the inhibition in assay [1] is -1.77%; in assay [2], 6.89%; in assay [3], 37.9%; in [4], 10.9%; in [5] it was 46.7%; in assay [6] it was 10.9%. Moreover, the inhibition came out at 50.6% in assay [7], 14.4% in assay [8], 56.3% in [9] and 15% in [10].

Turning to `Cc1nc(-c2ccccc2)n2nc(NCCCN3CCOCC3)ncc12`, the inhibition was -7.1% in [1]; 0.22% in assay [2]; 2.36% in assay [3]; 2.5% in [4]; 4.26% in [5]; -1.13% in [6]. The inhibition in [7] stood at 0.73%; in [8] it was 3.04%; in [9], 3.3%; in [10], 2.3%.

Take `COc1ccc(-c2nn3ncccc3c2-c2ccnc(Nc3cccc(C(F)(F)F)c3)n2)cc1`: the inhibition in assay [1] was -2.65%; in assay [2] it was 1.06%; in assay [3], 3.04%; in [4], 3.97%; in [5], 7.02%; in [6] it was 2.28%. Besides, the inhibition was found to be 27% in assay [7], 2.67% in assay [8], 17.5% in [9] and 2.45% in [10].

On to `c1ccc(Cc2nc3ccc(Nc4ncnc5ccccc45)cc3[nH]2)cc1`, for which the inhibition in assay [1] is 7.47%; in assay [2] it was 2.13%; in assay [3] it was 4.34%; in [4], 1.27%; in assay [5], 3.84%; in assay [6], 0.27%. Moreover, the inhibition in assay [7] amounted to 5.2%; in assay [8], 4.19%; in [9], 6.39%; in [10] it was 2.12%.

Take `CCn1c(-c2nonc2N)nc2ccc(F)cc21`: the inhibition turned out to be 0.67% in assay [1]; 2.57% in assay [2]; 4.59% in [3]; 4.55% in assay [4]; 4.61% in assay [5]; 2.2% in assay [6]. In addition, the inhibition was 2.4% in assay [7], 4.86% in assay [8], 3.17% in assay [9] and 3.34% in [10].

In the case of `CN1CCN(C(=O)c2ccc(NC(=O)Nc3ccc(N(C)c4ccnc(Nc5ccc(CS(C)(=O)=O)cc5)n4)cc3)cc2)CC1`, the inhibition in assay [1] was -8.2%; in [2] it was 3.11%; in assay [3] it was 29.9%; in assay [4], 18.1%; in assay [5], 67.8%; in [6] it was 24.1%. Moreover, the inhibition worked out at 72.6% in assay [7], 21% in [8], 69.6% in [9] and 17.6% in [10].

Take `Cc1ccc(Nc2ccnc(Nc3cccc(C(N)=O)c3)n2)cc1O`: the inhibition in assay [1] came out at 4.03%; in assay [2], 71.2%; in [3], 93.4%; in [4], 76.5%; in assay [5], 94.4%; in [6], 74.4%. The inhibition was found to be 95% in [7], 67.6% in [8], 91.5% in assay [9] and 7.09% in assay [10].

On to `CN(C)c1cc2c(Nc3ccc4c(cnn4Cc4ccccc4)c3)ncnc2cn1`, for which the inhibition in assay [1] was -3.27%; in assay [2], 1.1%; in assay [3], 1.85%; in assay [4], 0.57%; in assay [5] it was 0.96%; in [6], -0.53%. Further, the inhibition in assay [7] was 1.01%; in assay [8], 0.79%; in assay [9] it was 3.55%; in assay [10] it was -1.13%.

`CN(C)CCCn1c(-c2nonc2N)nc2cnccc21`: the inhibition in assay [1] was -2.15%; in assay [2], 3.28%; in [3], 4.1%; in assay [4], 2.64%; in [5] it was 1.22%; in [6] it was 1.53%. Also, the inhibition in assay [7] was found to be 3.51%; in [8], 3.76%; in assay [9] it was 2.62%; in assay [10], 2.51%.

For the compound `ON=C1CCc2cc(-c3nc(C4CCNCC4)[nH]c3-c3ccncc3)ccc21`, the inhibition is 0% in assay [1]; -0.03% in assay [2]; 0.64% in [3]; 0.53% in [4]; 2.54% in assay [5]; 0.36% in [6]. The inhibition stood at 1.06% in assay [7], 1.13% in assay [8], 2.38% in assay [9] and 1.29% in assay [10].

On to `CCOc1nccc2c1nc(-c1nonc1N)n2CC`, for which the inhibition in [1] worked out at 12.4%; in assay [2] it was 1.66%; in assay [3] it was 3.45%; in assay [4], 1.16%; in [5], 6.55%; in assay [6], 1.78%. Further, the inhibition in assay [7] came to 5.68%; in assay [8], 2.67%; in assay [9], 6.45%; in assay [10], 1.75%.

`NS(=O)(=O)c1ccc(N/N=C2\C(=O)Nc3ccc(Cl)cc32)cc1`: the inhibition in [1] was 7.73%; in assay [2] it was -0.63%; in assay [3] it was 5.98%; in assay [4], 3.92%; in [5], 12.9%; in assay [6], 1.55%. The inhibition was 12.6% in [7], 2.4% in assay [8], 9.91% in assay [9] and 0.91% in assay [10].
